In PubChem BioAssay (NCI):
This is part of a sample that, as a whole, favours compounds with a hit. Of some 83,000 tested, about 20% had one in any assay.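 Assay: single dose, 48 h. Readout: percent growth (0 = no net growth; negative = cell death). Active: <10.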 A number with no mark means an inactive call. Activity calls are given as the source filed them.

Experiments:
Assay in all cases: NCI-60 one-dose screen, 48 h (100 = growth as untreated, 0 = no growth, -100 = all killed)
HCT-15 colon = details: 10 µM unless noted
HT29 colon = details: 10 µM unless noted
SNB-75 CNS = details: 10 µM unless noted
SNB-19 CNS = details: 10 µM unless noted
U251 CNS = details: 10 µM unless noted
PC-3 prostate = details: 10 µM unless noted
SK-MEL-5 melanoma = details: 10 µM unless noted
UACC-62 melanoma = details: 10 µM unless noted
LOX IMVI melanoma = details: 10 µM
SK-MEL-28 melanoma = details: 10 µM unless noted

Compound | growth (HCT-15 colon) | growth (HT29 colon) | growth (SNB-75 CNS) | growth (SNB-19 CNS) | growth (U251 CNS) | growth (PC-3 prostate) | growth (SK-MEL-5 melanoma) | growth (UACC-62 melanoma) | growth (LOX IMVI melanoma) | growth (SK-MEL-28 melanoma)
CC(=O)OCC1OC(OC2C(COC(C)=O)OC(n3cc(COc4ccc5ccc(=O)oc5c4)nn3)C(OC(C)=O)C2OC(C)=O)C(OC(C)=O)C(OC(C)=O)C1OC(C)=O (stereo not given) | 102% | 114% | 69.2% | 100% | 106% | 98.8% | 99.2% | 94.2% | 104% | 109%
CC1(C)CC[C@]2(C(=O)O)CC[C@]3(C)C(=CCC4[C@@]5(C)C[C@@H](O)[C@@H]6OC(c7ccco7)OC[C@@]6(C)C5CC[C@]43C)C2C1 (stereo not given in full) | 20.7% | 21.3% | 72.2% | 28.4% | 16.8% | 20.8% | -33.2% (active) | -7.05% (active) | 22.9% | 24.9%
CCCCSc1nc(Nc2ccc(C(C)=O)cc2)c(C#N)c(-c2ccc(OC)cc2)n1 | 74.9% | 78.5% | 93% | 61.8% | 10.2% | 90.8% | 90.1% | 96.2% | 39.7% | 91%
CCCCCCn1c(O)c(N=Nc2nc(-c3cc4ccccc4oc3=O)cs2)c2ccccc21 | 36.7% | -39.7% (active) | 81.4% | 40% | -57.5% (active) | -2.73% (active) | -64.8% (active) | -2.7% (active) | -63.9% (active) | -39.3% (active)
Cn1cc(-c2cc(N)n3nc(-c4cn(C)c5ccccc45)cc3n2)c2cc(Br)ccc21 | -79.1% (active) | -65.1% (active) | -35.7% (active) | 7.16% (active) | -72% (active) | -34% (active) | -63.5% (active) | -59.7% (active) | -85.3% (active) | -86.4% (active)
COc1ccc(/C=C2\C(=N)N=C(SCc3nc4ccccc4[nH]3)NC2=O)cc1 | 104% | 116% | 103% | 104% | 101% | 122% | 101% | 103% | 98.3% | 118%
Brc1ccc(-c2n(Cc3ccc4ccccc4c3)c(-c3ccccc3)c(-c3ccccc3)[n+]2Cc2ccc3ccccc3c2)cc1 | -85.4% (active) | -98.9% (active) | -97.9% (active) | -93.4% (active) | -97.8% (active) | -29.3% (active) | -98.6% (active) | -88.8% (active) | -92.6% (active) | -96.3% (active)
Cc1occc1C(=O)NN1C(=O)/C(=C/C=C/c2ccc([N+](=O)[O-])o2)SC1=S | -75.5% (active) | -57.2% (active) | -13.4% (active) | 12.6% | -92.7% (active) | 0.198% (active) | -96.7% (active) | -91.9% (active) | -95.9% (active) | -73.2% (active)
COc1ccc(C(=O)/C=C/c2ccc(OC)c(OCc3ccccc3)c2)cc1OC | 1.81% (active) | 5.47% (active) | 39.7% | 17.3% | 7.69% (active) | 25.1% | 31.9% | 14.8% | -26% (active) | 39.8%
Cc1ccc(C(=O)NN2C(=O)/C(=C/C=C/c3ccc([N+](=O)[O-])o3)SC2=S)cc1 | -66.1% (active) | -74.3% (active) | -85% (active) | -100% (active) | -98.9% (active) | -15.1% (active) | -100% (active) | -92.4% (active) | -90.9% (active) | -94.3% (active)
O=C(CSc1nc2ccccc2c(=O)[nH]1)NCCN1CCCCC1 | 97.5% | 108% | 79.1% | 94.6% | 98.7% | 91.2% | 100% | 90.7% | 98.3% | 98.7%
Cc1ccc(-c2nc(C#N)c(S(=O)(=O)N3CCN(S(=O)(=O)c4ccc(Cl)cc4)CC3)o2)cc1 | 103% | 117% | 86.3% | 68.9% | 62.1% | 101% | 94.4% | 83.5% | 0.237% (active) | 98.7%
C=CC(=O)Nc1ccc(C)c(Oc2ccc(Cl)cc2)c1 | 49.7% | 60.2% | -8.04% (active) | 38% | 36.5% | 56% | 53% | 41.6% | 27.8% | 72%
Cc1cccc(NC(=O)CN2CCN(c3ncnc4c3cnn4-c3ccccc3)CC2)c1 | 55.4% | 76.1% | 100% | 83.1% | 89% | 63.1% | 78.5% | 67.9% | 88.1% | 90.1%
Cn1cc(-c2nc(N)nnc2-c2c[nH]c3ccc(Br)cc23)c2cc(Br)cnc21 | 3.67% (active) | -31.5% (active) | -0.672% (active) | 33.9% | 8.22% (active) | 3.39% (active) | -63.5% (active) | 8.26% (active) | 17.3% | 27.1%
CN(C)c1nc(NCCNS(=O)(=O)c2ccc(C3=Nc4c(N)nc(N)nc4NC(c4ccc(F)cc4)C3)cc2)nc(Nc2ccc(F)cc2)n1 (stereo not given) | 44.7% | 10% | 58.6% | 46.1% | 31.6% | 18.9% | 21.3% | 45.2% | -40% (active) | 55.4%
CN(C)c1nc(NCCNS(=O)(=O)c2ccc(C(=O)/C=C/c3ccc(C(F)(F)F)cc3)cc2)nc(Nc2ccc(F)cc2)n1 | -92.5% (active) | -94% (active) | 54.6% | 25.2% | -99.2% (active) | -33.5% (active) | 16.2% | -5.71% (active) | -100% (active) | -80% (active)
OCC1(CCCc2ccccc2)CCCN(c2nccc3ccccc23)C1 (stereo not given) | 27.7% | 21.3% | 40.5% | 44.2% | 40.1% | 52.2% | -60% (active) | 38.7% | 35.8% | 32.4%
CCOC(=O)/C=C/c1cccc2c1C(=O)NC(C)(c1cc3cc(Br)ccc3oc1=O)N2 (stereo not given) | 26.4% | 43.5% | 38.3% | 48.7% | 47.1% | 25.4% | 48.2% | 31.4% | 44.3% | 58.1%
Cc1ccc(C2=NN(c3nc(-c4cc5ccccc5oc4=O)cs3)C(c3ccc(C)cc3)C2)cc1 (stereo not given) | 91.7% | 124% | 96.2% | 94.7% | 99.9% | 99.9% | 101% | 91.2% | 91.2% | 123%
Cc1ccc(C(=O)C(c2c[nH]c3ccccc23)c2c[nH]c3ccccc23)cc1 | -15.3% (active) | -26.1% (active) | 70.1% | 87.4% | 21.6% | 17.1% | 83% | 51.2% | -78.5% (active) | 19.7%
O=C1CCCc2cc(OCC(=O)N3CCCCC3)ccc2N1 | 105% | 127% | 101% | 99.7% | 107% | 109% | 104% | 105% | 97.1% | 119%
COC1=C[C@]23CCC(=O)N2CCc2cc4c(cc2[C@@H]3[C@@H]1OC(=O)[C@H](C)O)OCO4 | -1.4% (active) | 1.93% (active) | -10.6% (active) | -1.61% (active) | -3.63% (active) | 14.8% | -2.42% (active) | 31.5% | -57.2% (active) | 15.1%
O=C(NN1C(=O)/C(=C/C=C/c2ccc([N+](=O)[O-])o2)SC1=S)c1ccccc1O | -80.3% (active) | -72.2% (active) | -61.8% (active) | -96.1% (active) | -99.5% (active) | -6.66% (active) | -100% (active) | -93.7% (active) | -91.6% (active) | -94.6% (active)
COc1cc(-c2nc3ccc(C)cc3[nH]2)ccc1OCc1nnc(-c2ccc(Br)cc2)o1 | 19.2% | -53.7% (active) | 85.7% | 57.7% | 5.13% (active) | 27.9% | 20.2% | 19.9% | 77.1% | 27.1%
COC(OC)C1=C(C)OC(N)=C(C#N)C12C(=O)Nc1ccccc12 (stereo not given) | 94.6% | 102% | 103% | 97% | 99.4% | 92.8% | 92.4% | 81.1% | 28.4% | 85%
